Assay outcomes as filed in PubChem.
MLLE-PAM2 inh = blocks PAM2 peptide binding to the PABP1 MLLE domain; inhibition, % at 20 µM; GST-MLLE / FITC-PAM2 fluorescence polarization; AID 588489; 360,000 tested, 0.36% active; in the data active = inhibition above about 35%, passing the limit was not always enough
PHOSPHO1 inh = PHOSPHO1 (human) inhibition | AID 1565 | Q8TCT1 | 290,000 tested, 1.1% active | recombinant PHOSPHO1, absorbance phosphatase assay | inhibition, % at 13.3 µM; in the data active = inhibition above about 60%
APOBEC3G inh = blocks human APOBEC3G single-stranded DNA deamination. inhibition, % at 20 µM. 330,000 tested, 0.28% active. AID 493012. recombinant A3G, ssDNA deamination FAM/TAMRA fluorescence;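 active = inhibition of at least 40% at 20 µM, with no more than 30% in the related APOBEC3A deaminase screen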
Target sequence (Q9HC16 whole entry, looked up): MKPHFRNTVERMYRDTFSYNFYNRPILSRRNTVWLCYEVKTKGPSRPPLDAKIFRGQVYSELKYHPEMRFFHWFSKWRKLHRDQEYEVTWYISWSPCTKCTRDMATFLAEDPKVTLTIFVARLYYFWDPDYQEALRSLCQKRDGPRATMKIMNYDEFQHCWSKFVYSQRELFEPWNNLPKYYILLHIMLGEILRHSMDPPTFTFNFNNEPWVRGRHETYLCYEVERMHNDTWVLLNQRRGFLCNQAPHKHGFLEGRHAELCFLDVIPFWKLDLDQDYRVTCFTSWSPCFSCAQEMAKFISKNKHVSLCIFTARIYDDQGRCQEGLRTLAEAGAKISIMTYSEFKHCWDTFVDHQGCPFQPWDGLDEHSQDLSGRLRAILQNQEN
A3A deaminase = inhibitors of human APOBEC3A DNA deaminase | P31941 | recombinant A3A, FAM/TAMRA ssDNA deamination fluorescence | inhibition, % at 20 µM | 330,000 tested, 0.41% active;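 active = at least 40% inhibition at 20 µM here, with at most 30% in a related deaminase screen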
PABP polyA inh = blocks human PABP binding to poly(A) RNA; P11940; fluorescence polarization; calls only at 35 µM; 290,000 tested, 1% active; AID 2014;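 note: calls also rest on retests at 20 µM and on dose response follow-up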
eIF4H inh = inhibitors of RNA binding by human eIF4H; Q15056; 290,000 tested, 0.94% active; AID 2012; eIF4H fluorescence polarization binding assay; inhibition, % at 35 µM;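 note: calls also rest on retests at 20 µM and on dose response follow-up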
Large screens that a line does not name were inactive. Rows were chosen to be rich in hits. Some 2.6% of all compounds tested hit in one or more screens of this group. Unless noted, the rule behind the calls is not given here.

CC(=O)NCCCc1nc2ccccc2n1Cc1cc(C)ccc1C	PHOSPHO1 inh 64.3
O=C(O)c1cccc(-c2ccc3c(c2)OCO3)c1	none (no result: PHOSPHO1 inh)
CCOC(=O)N1CCC2(CC1)C(C#N)=C(N)Oc1c2c(C)nn1-c1cccc(Cl)c1	PABP polyA inh active, eIF4H inh 71
Cc1cc(SCNC(=O)c2ccccc2)nc(C(C)C)n1	MLLE-PAM2 inh 41
CN1/C(=C\C(=O)Nc2ccc(F)cc2)C(C)(C)c2ccccc21	none
CCN(CC)S(=O)(=O)c1cccc(-c2cn3cc(C)ccc3n2)c1	eIF4H inh 56.6
COc1ccc(N2CSC3=C(C#N)C(c4cc(OC)c(OC)cc4OC)CC(=O)N3C2)c(OC)c1 (centres undefined)	PHOSPHO1 inh 93
CC(C)(C)c1ccc(C(=O)NCc2nnc(SCC(=O)NCc3ccco3)o2)cc1	eIF4H inh 52.5
COc1ccc(NC(=S)Nc2cc(-c3ccccc3)[nH]n2)cc1Cl	PHOSPHO1 inh 69
CC(/C=N/n1c(-c2ccc(Cl)cc2)n[nH]c1=S)=C\c1ccco1	none
Cc1cc(C(=O)Nc2ccc3[nH]ccc3c2)no1	none
CCN(CC)CCCNC(=O)Cn1nc(-c2ccccc2)ccc1=O	none
CCOC(=O)c1ccc(N2N=C(C)/C(=C/C=C/c3ccco3)C2=O)cc1	PABP polyA inh active, eIF4H inh inconclusive
Cc1sc(NC(=S)Nc2ccc(F)cc2)c(C(N)=O)c1C	MLLE-PAM2 inh 35 (no result: APOBEC3G inh, A3A deaminase)
CCC1(C)C(Nc2c(C)cccc2C)=NC(=S)N1c1ccc(NC(C)=O)cc1 (centres undefined)	none
NC(=O)CC(NC(=O)Cc1cccc2ccccc12)c1ccc(N2CCc3ccccc3C2)c([N+](=O)[O-])c1 (centres undefined)	none
Cc1oc(-c2cccc(Cl)c2)nc1CS(=O)(=O)CC(=O)NCCN1CCCC1	none
COc1ccc(S(=O)(=O)Nc2c(C(=O)O)[nH]c3ccc(OC)cc23)c(OC)c1	none
CCCC(=O)NCc1ccc2c(c1)cc(C)n2C	none
COCCCN(C(=O)C1=COCCO1)c1c(N)n(Cc2ccccc2)c(=O)[nH]c1=O	none (no result: PHOSPHO1 inh, APOBEC3G inh, A3A deaminase, PABP polyA inh, eIF4H inh)
O=C(CCNc1ccc(Cc2ccncc2)cc1)c1ccc([N+](=O)[O-])cc1	MLLE-PAM2 inh 40
COc1cc(C(=O)NNC(=O)c2cc(C)[nH]n2)cc(OC)c1OC	none
Cc1cc(C)nc(SCc2ccc(C(=O)N/N=C/c3cccc(O)c3O)cc2)n1	PABP polyA inh active, eIF4H inh 97
CC(=O)Nc1ccc2ccccc2c1	none
O=C(c1ccccc1)N1CCN(C(=O)c2nn3c(C(F)(F)F)cc(-c4ccco4)nc3c2Br)CC1	eIF4H inh 69.0
CCOC(=O)C1CCN(C(=O)C2CCN(C(=O)c3ccc([N+](=O)[O-])cc3)CC2)CC1	none
CCOC(=O)c1c(C)[nH]c(C)c1S(=O)(=O)NCC1CCN(Cc2cccc(Cl)c2)CC1	none
CC(=O)Nc1cccc(NC(=O)Cc2cccs2)c1	none
Cc1cc(C(=O)NNC(=O)c2ccc(F)cc2)c(C)s1	none (no result: PHOSPHO1 inh, PABP polyA inh, eIF4H inh)
CCOCCCNC(=O)CSc1nc2nc(C)c(Cc3ccccc3)c(C)n2n1	none
S=c1[nH]nc(Cc2c[nH]c3ccccc23)o1	PHOSPHO1 inh 61
O=C(CN1CCN(C(=O)C2CC2)CC1)Nc1cc(C(F)(F)F)cc(C(F)(F)F)c1	none (no result: PHOSPHO1 inh, PABP polyA inh, eIF4H inh)
CSc1ccc(S(=O)(=O)NCC(=O)OCC(=O)N(C)CC(=O)Nc2ccccc2Cl)cc1[N+](=O)[O-]	none (no result: PHOSPHO1 inh, PABP polyA inh, eIF4H inh)
Cn1cnc([N+](=O)[O-])c1S(=O)(=O)Oc1cccc2ccccc12	none (no result: PHOSPHO1 inh, APOBEC3G inh, A3A deaminase, PABP polyA inh, eIF4H inh)
COc1cc(CNc2nc(C)c([N+](=O)[O-])c(C)c2C#N)cc(OC)c1OC	none
NNc1ccc(Cl)c(C(=O)O)c1	PHOSPHO1 inh 88
CCCc1cc(=O)oc2c(CN3CCCC3)c(O)c(Cl)cc12	PABP polyA inh active, eIF4H inh 108.0
Cc1[nH]c(C)c(S(=O)(=O)NCC(C)c2ccccc2)c1C(=O)N1CCCCC1 (centres undefined)	none
c1cn2cc(-c3ccc4c(c3)OCO4)nc2s1	PHOSPHO1 inh 68
c1ccc(-c2ccnc3nc(N4CCN(c5ccccc5)CC4)nn23)cc1	none
Cc1ccc2c(c1)sc(C)[n+]2CCCS(=O)(=O)[O-]	MLLE-PAM2 inh 48
Fc1cc(Br)ccc1COc1ccc(-c2nnco2)cc1	none
COc1ccc2c(C)cc(N3CCCCCC3)nc2c1	none
S=c1[nH]nc(CSc2nc3ccccc3s2)n1C1CCCCC1	PHOSPHO1 inh 96.2
Cn1nnc(NC(=S)NC(=O)/C=C/c2ccco2)n1	PABP polyA inh active, eIF4H inh 87.7
CN(C)c1ccc(/C=N/n2c(COc3ccccc3)n[nH]c2=S)cc1	PHOSPHO1 inh 79
Cc1ccc(S(=O)(=O)NC(CC(C)C)C(=O)Oc2ccc3c4c(c(=O)oc3c2)CCC4)cc1 (centres undefined)	PHOSPHO1 inh 60
CCN(CCO)c1ncnc2c1sc1nc(C(C)C)c3c(c12)CC(C)(C)OC3	none
CC(Oc1ccc([N+](=O)[O-])cc1)C(=O)NCCCN1CCOCC1 (centres undefined)	PHOSPHO1 inh 66
COc1cc(-c2nnc3sc(Cc4ccccc4)nn23)cc(OC)c1OC	PHOSPHO1 inh 70
COC(=O)c1ccccc1CSc1nsc(/C=C/N(C)C)c1C#N	PABP polyA inh active
O=C(CCCCCN1C(=O)c2ccccc2C1=O)Nc1ccc(C(=O)O)cc1	none
CCN(CC)c1ccc(/C=N/NC(=O)c2cccc(S(=O)(=O)Nc3ccccc3OC)c2)cc1	eIF4H inh 51.9
O=C(Nc1cccc(Cl)c1)C1COc2ccccc2O1 (centres undefined)	none
c1ccc(-c2ccc(-c3nccc4ccccc34)[nH]2)cc1	PABP polyA inh active, eIF4H inh 62 (no result: MLLE-PAM2 inh, APOBEC3G inh, A3A deaminase)
NC1=CC(=O)c2cccc3cccc1c23	PABP polyA inh inconclusive, eIF4H inh inconclusive (no result: MLLE-PAM2 inh)
O=C(CCCCl)Oc1ccc2cc(-c3ccc4ccccc4n3)c(=O)oc2c1	eIF4H inh 52
O=[N+]([O-])c1ccccc1S(=O)(=O)NCc1cccnc1	none
CC(C)(C)c1ccc(Cn2nnc3c(=O)[nH]c(C4CCN(C(=O)c5ccco5)CC4)nc32)cc1	none
COC(=O)c1c(C)[nH]c(O)c1C=Nc1ccc(Oc2ccccc2)cc1	eIF4H inh inconclusive
